# PME-1 primary: blocks human protein phosphatase methylesterase 1; Q9Y570; recombinant PME-1, FP-Rh probe fluorescence polarization; inhibition, % at 5.9 µM; hit rate 0.53% among 320,000;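 active = inhibition above the campaign mean of all compounds plus 3 SD, cut at about 26% in these data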;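 note: competitive labeling of PME-1 active site by serine hydrolase directed probe; inhibitors block probe labeling so polarization falls and inhibition rises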
# Target sequence (Q9Y570 whole entry, looked up): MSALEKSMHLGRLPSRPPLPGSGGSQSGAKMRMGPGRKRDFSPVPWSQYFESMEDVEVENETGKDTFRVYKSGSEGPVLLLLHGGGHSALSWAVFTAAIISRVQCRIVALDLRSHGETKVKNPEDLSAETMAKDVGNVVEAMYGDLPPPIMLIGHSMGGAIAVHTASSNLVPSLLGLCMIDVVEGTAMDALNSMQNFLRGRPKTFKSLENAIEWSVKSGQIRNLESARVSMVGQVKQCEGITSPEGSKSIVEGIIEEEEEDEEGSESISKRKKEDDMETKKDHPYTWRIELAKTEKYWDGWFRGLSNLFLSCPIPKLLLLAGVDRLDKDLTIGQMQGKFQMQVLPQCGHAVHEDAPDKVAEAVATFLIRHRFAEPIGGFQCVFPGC
# PAFAH1B3 inh: inhibitors of human PAFAH1B3 | hit rate 0.28% among 340,000 | recombinant PAFAH1B3, FP-rhodamine probe, fluorescence polarization | inhibition, % at 3.39 µM | AID 492972;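 active = inhibition above the screen-wide average of all tested compounds plus 3 SD, cut at about 25% in these data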
# Target sequence (Q15102 whole entry, looked up): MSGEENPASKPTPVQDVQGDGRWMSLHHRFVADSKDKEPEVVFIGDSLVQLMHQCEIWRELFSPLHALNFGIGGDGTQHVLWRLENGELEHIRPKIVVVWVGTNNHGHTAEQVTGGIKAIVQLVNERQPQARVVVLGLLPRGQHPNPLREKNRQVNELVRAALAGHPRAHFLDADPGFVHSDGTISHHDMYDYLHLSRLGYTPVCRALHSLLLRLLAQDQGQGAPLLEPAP
# Fam108B inh: counter-screen for RBBP9 inhibitors: inhibitors of mouse Fam108B | inhibition, % at 9.51 µM | recombinant Fam108B, FP-Rh probe fluorescence polarization | hit rate 0.33% among 300,000 | AID 1947;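 active = inhibition above the screen mean inhibition plus 3 SD, computed separately per campaign, cut at about 18% in these data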;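 note: inhibitors lower polarization as less probe binds the enzyme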
# PAFAH1B2 FP inh: inhibitors of human PAFAH1B2; recombinant PAFAH1B2, FP-rhodamine activity probe, fluorescence polarization; inhibition, % at 3.39 µM; hit rate 1.2% among 340,000; AID 492953;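 active = inhibition above the mean of all tested compounds plus 3 SD, cut at about 24% in these data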
# pPAFAH inh: pPAFAH (human) enzyme inhibition; Q13093; recombinant pPAFAH, FP-rhodamine probe fluorescence polarization; inhibition, % at 3.39 µM; hit rate 1.5% among 330,000;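 active = inhibition above the mean inhibition across the screen plus 3 SD, cut at about 25% in these data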;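 note: inhibitors block binding of the rhodamine activity-based probe so polarization drops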
# PAFAH2 FP inh: PAFAH2 (human) inhibition; hit rate 0.99% among 340,000; Q99487; recombinant PAFAH2, FP-rhodamine activity probe, fluorescence polarization; AID 492956; inhibition, % at 3.39 µM;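 active = inhibition above the mean over all tested compounds plus 3 SD, cut at about 30% in these data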;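 note: inhibitors block probe labeling of enzyme so polarization drops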
# Numbers stand for hits; i = inactive; nt = no result given. A selection: hits, their analogues and other compounds. The true share with any hit is near 2.8%.
SMILES,PME-1 primary,PAFAH1B3 inh,Fam108B inh,PAFAH1B2 FP inh,pPAFAH inh,PAFAH2 FP inh
CC(NC(=O)COC(=O)/C=C/c1cccc(C(F)(F)F)c1)c1ccccc1 (centres undefined),i,i,i,i,i,i
O=C(NCC1CCCO1)c1onc(CSc2ccc(Cl)cc2)c1C(=O)O (centres undefined),i,i,i,25,i,i
O=C(CSCc1ccccc1)NNC(=S)Nc1cccc(Cl)c1Cl,i,i,i,i,32,i
CCOc1ccc2nc(-c3cc(NC(C)=O)ccc3O)sc2c1,i,i,i,i,i,i
O=C(NCCSc1ccc(Br)cc1)c1ccc2nc[nH]c2c1,i,i,i,47,30,i
CN1CCN(C2=C(NS(=O)(=O)c3ccccc3)C(=O)c3ccccc3C2=O)CC1,i,i,i,i,i,i
CCN(CC)S(=O)(=O)c1ccc(N/N=C/c2ccccc2OCC(=O)O)c([N+](=O)[O-])c1,i,i,i,i,30.2,i
COc1cc(CC(=O)OCC(=O)c2ccc(F)cc2)cc(OC)c1OC,nt,i,nt,i,i,i
O=C(COC(=O)C1CCC1)NCc1ccccc1Cl,i,i,i,i,i,i
Cc1cccc(C)c1OCC(=O)NNC(=S)NC(=O)C1CC1,i,i,i,i,i,i
Cc1ccc(NS(=O)(=O)c2ccc(CCC(=O)O)cc2)cc1,i,i,i,i,34,i
O=C1NC(=O)/C(=C/c2ccccc2OCc2ccccc2)S1,i,i,i,i,i,i
COC(=O)c1cccc(NC(=O)c2nn(C(C)C)c(=O)c3ccccc23)c1,i,i,i,i,25,i
O=C(CSc1ccc(Cl)cc1)N/N=C/c1ccc([N+](=O)[O-])o1,i,i,i,29.1,i,i
CCC(C)(C)C1CCc2[nH]nc(C(=O)NCCNC(=O)OC(C)(C)C)c2C1 (centres undefined),i,i,i,28,i,i
CCCc1cc(=O)n2[nH]c(C)c(-c3ccccc3)c2n1,i,i,i,i,i,i
O=C(c1ccc([N+](=O)[O-])cc1)N1CCSC1c1ccc(Cl)cc1 (centres undefined),i,i,i,29.0,i,i
Cc1ccc(CCNS(=O)(=O)c2cc3c(cc2C)NC(=O)CO3)cc1,i,i,i,24.5,i,i
N=C1C(c2nc(-c3ccc(F)cc3)cs2)=C(O)CN1CCCN1CCOCC1,i,i,i,i,i,38.1
O=c1[nH]c(N/N=C\c2ccc3c(c2)OCO3)nc2ccccc12,29,i,i,i,i,i
CCCOc1ccc([C@@H]2C3CN(C(=O)OCC)CC=C3C(C#N)=C(N)C2(C#N)C#N)cc1OC (some centres undefined),47.8,i,i,i,i,i
COC(=O)Cc1c(O)ccn(Cc2ccc(Cl)c(Cl)c2)c1=O,i,i,i,28,i,i
COCCCNC(=S)N(CCO)Cc1cc2cc3c(cc2[nH]c1=O)OCO3,nt,i,nt,i,nt,i
O=C(Nc1ccc(S(=O)(=O)Nc2nccs2)cc1)c1nn(-c2ccc(F)cc2)ccc1=O,i,i,i,i,26.3,i
COc1ccccc1CNC(=O)N1CCN(S(=O)(=O)c2ccccc2)CC1,i,i,i,i,i,i
SMILES,PME-1 primary,PAFAH1B3 inh,Fam108B inh,PAFAH1B2 FP inh,pPAFAH inh,PAFAH2 FP inh
O=C1COc2ccc(C(=O)c3ccccc3C(=O)NCc3ccco3)cc2N1,i,i,i,i,i,i
N#Cc1cc2c(nc1SCC(N)=O)CCCCC2,i,i,i,i,i,i
COc1cc(S(=O)(=O)NC(Cc2c[nH]c3ccccc23)C(=O)O)ccc1NC(C)=O (centres undefined),i,i,i,i,i,i
O=C(Cc1c(C(=O)O)[nH]c2ccccc12)NCCN1CCN(c2cccc(Cl)c2)CC1,i,i,i,24.8,i,i
Cn1c(=O)oc2cc(S(=O)(=O)Nc3ccc(Cl)cc3)ccc21,i,i,i,i,i,i
Cc1ccc(-c2ccc(/C=N/N3C(=O)C4C5C=CC(CC5)C4C3=O)o2)c([N+](=O)[O-])c1 (centres undefined),i,i,i,i,25,i
CCOc1cccc(CNc2ccc(O)cc2)c1OCc1ccccc1Cl,33.7,i,i,i,32.2,i
CCOC(=O)Cc1csc(NC(=O)CSc2nc(=O)[nH]c3c2CCCC3)n1,i,i,i,i,i,i
O=C(Nc1cccc(S(=O)(=O)NC2=NCCC2)c1)c1ccc(C(F)(F)F)cc1,nt,i,nt,i,i,i
CS(=O)(=O)Oc1ccc(/C=C2\C(=N)N3N=C(CC(=O)N4CCOCC4)SC3=NC2=O)cc1Cl,i,i,i,i,i,i
CC(C)(C)c1ccc(OCC(=O)NNC(=O)Cc2cccs2)cc1,i,i,i,26,i,i
COC(=O)C1CSc2[nH]c(=O)sc2C1c1ccccc1 (centres undefined),i,i,i,28,i,i
FC(F)(F)c1ccc2c(c1)NCC1CCCN21 (centres undefined),i,i,i,i,27.2,86.0
O=C(COc1ccc(S(=O)(=O)NC2CCCCC2)cc1)NCCC1=CCCCC1,i,i,i,i,28,i
CCc1cccc(NS(=O)(=O)c2ccc3c(c2)N(C)CCO3)c1,i,i,i,i,30,i
O=C1NC(c2ccccc2)=N/C1=C/c1ccco1,i,i,i,i,i,i
CCC(C)C(=O)Nc1nc(C)c(-c2csc(Nc3cc(OC)ccc3OC)n2)s1 (centres undefined),i,i,i,i,32,i
CS(=O)(=O)N(CC(=O)NCCSc1ccc(Cl)cc1)c1ccc2c(c1)OCO2,i,i,i,25,i,i
CN(C)c1cc[n+](CC(=O)c2ccc(-c3ccccc3)cc2)cc1,i,i,i,i,i,i
Nc1cc(S(=O)(=O)Nc2ccc(Cl)cc2)ccc1N1CCOCC1,i,i,i,i,25,i
O=C(CN(Cc1ccco1)Cc1cccs1)N1CCN(S(=O)(=O)c2cccc(F)c2)CC1,i,i,nt,26.5,i,i
CN(c1ccccc1)S(=O)(=O)c1ccc(Cl)c(C(=O)Nc2ccccc2N2CCOCC2)c1,nt,i,nt,i,nt,i
CC(=NNc1nc2ccccc2s1)c1ccncn1,nt,i,nt,i,nt,i
O=C(NNC(=O)c1ccccc1O)c1ccc(-c2ccc([N+](=O)[O-])cc2)o1,i,i,i,i,32.2,38.6
CC(=O)c1sc(NC(=O)C2(F)C(F)(F)C(F)(F)C(F)(F)C(F)(F)C2(F)F)nc1C,i,i,i,39,i,i
NC(=O)COc1ccc(C(=O)NCC2(N3CCOCC3)CCCCC2)cc1,i,i,nt,i,i,i
Cc1cc(C(=O)CSc2cccc[n+]2[O-])c(C)n1-c1ccc(OC(F)F)cc1,i,i,i,i,30.6,i
N#CCC(=O)Nc1ccc(C(=O)OCC(=O)NNC(=O)c2ccc(Cl)cc2)cc1,i,i,i,i,i,i
